Assay results reported in PubChem BioAssay AID488966 (Southern Research Specialized Biocontainment Screening …, 2010).
Out of some 340,000 compounds screened, about 55 (0.02%) were called active.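 The calls were made as follows: active = phage lysis inhibition, versus mean bacterial control, above a set limit; inconclusive = no clear call, values can overlap the other calls; inactive = the rest.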 The list is a sample of the results. Results with a measured potency or affinity are listed apart.

assay: protection from phage-mediated lysis, alamar blue read-out – E. coli UTI89, K1F phage, bacterial capsule biogenesis inhibitors (AID 488966); settings: 2 h; inhibition: at 100 µM, stronger effect = higher value unless noted; series mostly up to 300 µM;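 also: capsule biogenesis inhibitors block K1F phage lysis so surviving cells raise fluorescence; higher fluorescence means more inhibition of phage lysis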

inhibition, inactive:
COc1ccc2c(=O)c(-c3ccc(C)cc3)c(-c3ccccc3)oc2c1 0.1%, CC(=O)NC1=NN(C(C)=O)C(C)(c2cccnc2)S1 (centres undefined) 0.35%, COc1ccc(C(=O)Nc2nc3ccc(OC)cc3s2)cc1 0.38%, CCOC(=O)C1CCCN(c2c(NCCCN(C)Cc3ccccc3)c(=O)c2=O)C1 (centres undefined) 2.34%, CCC1(CC)C(=O)NC(=O)NC1=NCCc1c[nH]c2ccccc12 8.91%, Cc1ccc(C)c(S(=O)(=O)N2CCCCC2CCNC(=O)C(=O)NCc2ccccc2)c1 (centres undefined) 0.87% [at 50 µM, stronger effect = higher value], COc1cc(/C=N/N=C(N)N)ccc1OCc1ccc(Cl)cc1 1.12%, Cc1ccccc1CN1CCN(CCCc2ccccc2)C(CCO)C1 (centres undefined) 0.26%, Cc1cc(C)c2sc(NNC(=O)C3COc4ccccc4O3)nc2c1 (centres undefined) 3.07%, Cn1c(N)c(C(=O)Nc2cccc(Cl)c2)c(=O)n(C)c1=O 0.32%, COc1cc(/C=N/O)ccc1OCc1ccccc1Cl 2.6%, Cc1ccccc1OCC(=O)Nc1ccc(C(=O)Nc2ccccc2C(=O)O)cc1 0.645% [at 50 µM, stronger effect = higher value], O=C1CCCN1C(=O)CSc1ccc2ccccc2n1 0.65% [at 50 µM, stronger effect = higher value], CN(C(=O)Cn1c(=O)oc2cc(S(=O)(=O)N3CCCC3)ccc21)C1CCCCC1 0.1%, Cc1ccccc1NC(=O)NCCCN1CCN(C)CC1 -0.845% [at 50 µM, stronger effect = higher value], CCC(CC)NC(=O)c1cc(OC)c(OC)cc1[N+](=O)[O-] 0.4%, CCOCCCNC(=O)CCc1ccc(S(=O)(=O)Nc2ccc(C)cc2)cc1 -0.65%, O=C(CCCc1nc2ccccc2s1)Nc1ccc(N2CCOCC2)cc1 0.19%, COc1ccc(NC(=O)C(C)N2c3cccc4cccc(c34)S2(=O)=O)cc1 (centres undefined) 4.61%, COc1ccc2nc(NC(C)=O)sc2c1 0.03%, C=CCn1c(C)nnc1SCC(=O)c1[nH]c(C)c(C(C)=O)c1C -0.26%, CC(C)/C=C1\CCc2c([nH]c3ccccc23)C1=O 0%, CCOC(=O)C(Cc1ccc(O)cc1)NC(=O)CNC(=O)C(CC(C)C)NC(=O)OC(C)(C)C (centres undefined) 4.94%, CN(C)S(=O)(=O)c1ccc(C(=O)N(c2ccccn2)c2ccccn2)cc1 0.22%
